The target of assay [1] is Protein kinase C alpha type (Homo sapiens) (UniProt P17252). To be noted: at 1 µM.
For assay [2] the target is unchanged. To be noted: at 10 µM.
Assay [3] deals with Protein kinase C beta type (Homo sapiens) (UniProt P05771). The following applies: at 1 µM.
The target is the same in assay [4]. To be noted: at 10 µM.
Assay [5] shares this target. To be noted: at 1 µM. This is another data set of the same source.
Assay [6] shares this target. To be noted: at 10 µM. The source holds these as a separate data set.
In assay [7] the target is Protein kinase C gamma type (Homo sapiens) (UniProt P05129). The following applies: at 1 µM.
For assay [8] the target is unchanged. To be noted: at 10 µM.
The target in assay [9] is Protein kinase C delta type (Homo sapiens) (UniProt Q05655). The following applies: at 1 µM.
Sequence of Protein kinase C delta type (Homo sapiens) (Q05655 whole entry, looked up): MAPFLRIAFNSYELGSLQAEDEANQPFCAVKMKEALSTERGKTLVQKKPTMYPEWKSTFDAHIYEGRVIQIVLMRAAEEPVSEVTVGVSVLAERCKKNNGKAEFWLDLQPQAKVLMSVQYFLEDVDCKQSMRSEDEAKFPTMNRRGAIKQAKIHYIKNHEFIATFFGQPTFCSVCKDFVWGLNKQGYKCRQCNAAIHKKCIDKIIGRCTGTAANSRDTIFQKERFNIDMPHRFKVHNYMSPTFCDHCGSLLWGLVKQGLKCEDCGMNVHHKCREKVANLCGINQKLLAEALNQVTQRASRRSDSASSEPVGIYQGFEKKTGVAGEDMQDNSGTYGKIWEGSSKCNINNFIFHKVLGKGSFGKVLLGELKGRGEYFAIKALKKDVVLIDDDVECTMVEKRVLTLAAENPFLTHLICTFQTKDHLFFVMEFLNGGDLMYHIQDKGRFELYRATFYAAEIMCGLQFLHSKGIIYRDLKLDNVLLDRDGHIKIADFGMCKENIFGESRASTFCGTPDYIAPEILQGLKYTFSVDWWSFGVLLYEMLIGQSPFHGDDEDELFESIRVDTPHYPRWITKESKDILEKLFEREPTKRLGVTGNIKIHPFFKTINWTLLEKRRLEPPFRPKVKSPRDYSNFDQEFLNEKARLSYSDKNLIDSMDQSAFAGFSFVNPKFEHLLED
Assay [10] shares this target. To be noted: at 10 µM.
Assay [11] has as its target T1, Protein kinase C epsilon type (Homo sapiens) (UniProt Q02156).
T1 sequence (whole entry): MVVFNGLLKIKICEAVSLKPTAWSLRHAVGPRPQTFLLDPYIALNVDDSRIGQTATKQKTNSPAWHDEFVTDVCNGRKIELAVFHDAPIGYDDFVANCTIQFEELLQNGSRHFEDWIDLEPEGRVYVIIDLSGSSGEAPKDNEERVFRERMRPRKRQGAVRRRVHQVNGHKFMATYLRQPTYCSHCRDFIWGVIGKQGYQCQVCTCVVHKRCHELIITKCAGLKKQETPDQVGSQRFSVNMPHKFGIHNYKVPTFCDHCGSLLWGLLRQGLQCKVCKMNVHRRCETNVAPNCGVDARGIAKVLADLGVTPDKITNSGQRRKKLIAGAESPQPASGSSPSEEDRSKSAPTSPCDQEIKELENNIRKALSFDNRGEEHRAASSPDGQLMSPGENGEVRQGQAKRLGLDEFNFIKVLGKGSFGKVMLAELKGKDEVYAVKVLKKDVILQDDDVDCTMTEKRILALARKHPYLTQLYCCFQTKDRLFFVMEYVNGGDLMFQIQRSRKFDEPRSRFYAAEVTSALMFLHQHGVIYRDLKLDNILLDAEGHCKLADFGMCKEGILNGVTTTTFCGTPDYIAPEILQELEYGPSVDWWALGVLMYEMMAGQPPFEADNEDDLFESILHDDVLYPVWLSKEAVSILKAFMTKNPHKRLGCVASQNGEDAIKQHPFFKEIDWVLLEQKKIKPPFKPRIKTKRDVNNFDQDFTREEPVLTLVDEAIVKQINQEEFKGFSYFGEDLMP
To be noted: at 1 µM.

The target in assay [12] is T1, Protein kinase C epsilon type (Homo sapiens). The following applies: at 10 µM.

Structures are written as SMILES.

Here are results for 20 compounds from ChEMBL document CHEMBL2218924, “A broad activity screen in support of a chemogenomic map for kinase signalling research and drug discovery” (Biochem J, 2013).

Sequence of Protein kinase C beta type (Homo sapiens) (P05771 2-671 limits assumed): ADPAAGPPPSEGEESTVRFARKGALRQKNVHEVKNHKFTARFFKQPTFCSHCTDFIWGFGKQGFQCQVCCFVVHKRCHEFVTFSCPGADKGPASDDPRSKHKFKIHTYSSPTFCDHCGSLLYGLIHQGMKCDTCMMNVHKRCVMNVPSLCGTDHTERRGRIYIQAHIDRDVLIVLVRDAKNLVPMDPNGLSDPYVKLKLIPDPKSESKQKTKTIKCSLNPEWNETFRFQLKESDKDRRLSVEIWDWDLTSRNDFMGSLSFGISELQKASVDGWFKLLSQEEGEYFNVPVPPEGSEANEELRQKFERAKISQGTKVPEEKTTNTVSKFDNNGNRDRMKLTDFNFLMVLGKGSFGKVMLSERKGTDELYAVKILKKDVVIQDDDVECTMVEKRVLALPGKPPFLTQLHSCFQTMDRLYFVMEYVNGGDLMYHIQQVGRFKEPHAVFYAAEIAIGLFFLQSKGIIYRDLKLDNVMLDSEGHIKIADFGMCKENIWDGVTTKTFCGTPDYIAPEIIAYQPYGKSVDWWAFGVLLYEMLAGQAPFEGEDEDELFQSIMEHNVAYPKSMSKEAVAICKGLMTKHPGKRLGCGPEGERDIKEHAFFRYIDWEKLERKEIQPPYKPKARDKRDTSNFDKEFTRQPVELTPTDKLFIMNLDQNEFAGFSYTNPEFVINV

As for `COc1ccc(C(=O)Nc2sc3c(c2C(N)=O)CCCC3)cc1OC`, the residual activity (commonly the signal under treatment as a percentage of the control signal) in [1] was determined as 106%; in [2] it was 100%; in assay [3], 109%; in assay [4] it was 94%; in [5], 111%; in assay [6] it was 101%. Further, the residual activity in [7] was 117%; in assay [8], 104%; in assay [9], 101%; in assay [10], 104%; in assay [11], 89%; in assay [12], 96%.

For the compound `CC[n+]1c(/C=C/N(C)c2ccccc2)n(-c2ccccc2)c2ccc(-c3nc4ccccc4s3)cc21`, the residual activity worked out at 112% in assay [1]; 103% in [2]; 103% in assay [3]; 97% in assay [4]; 96% in assay [5]; 92% in assay [6]. Besides, the residual activity in assay [7] amounted to 115%; in [8], 110%; in assay [9], 100%; in assay [10], 102%; in [11], 101%; in assay [12], 107%.

Regarding `Oc1ccc(-c2nc(-c3ccc(F)cc3)c(-c3ccncc3)[nH]2)cc1`, the residual activity is 112% in [1]; 92% in [2]; 124% in assay [3]; 85% in assay [4]; 110% in [5]; 81% in assay [6]. Also, the residual activity came to 106% in assay [7]; 103% in assay [8]; 98% in assay [9]; 90% in [10]; 122% in [11]; 99% in assay [12].

With `O=C1NC(=O)/C(=C/c2ccc3c(c2)OC(F)(F)O3)S1`, the residual activity in assay [1] was 106%; in assay [2], 102%; in assay [3] it was 134%; in [4], 126%; in assay [5], 98%; in assay [6] it was 102%. In addition, the residual activity is 103% in assay [7]; 101% in [8]; 107% in assay [9]; 103% in [10]; 106% in assay [11]; 99% in [12].

For `N#C/C(=C(\N)Sc1ccc(N)cc1)c1ccccc1C(F)(F)F`, the residual activity was 107% in [1]; 96% in assay [2]; 114% in assay [3]; 104% in assay [4]; 114% in [5]; 99% in [6]. Moreover, the residual activity in assay [7] came to 98%; in assay [8], 104%; in assay [9], 99%; in [10], 104%; in assay [11], 100%; in [12], 106%.

On to `Cn1nc2c3c(cccc31)C(=O)c1ccccc1-2`, for which the residual activity stood at 101% in [1]; 97% in assay [2]; 107% in assay [3]; 104% in assay [4]; 109% in [5]; 103% in [6]. Moreover, the residual activity came to 90% in assay [7]; 101% in assay [8]; 104% in assay [9]; 108% in assay [10]; 106% in assay [11]; 98% in [12].

Regarding `O=C1Nc2ccc(Br)cc2/C1=C\c1cc2c([nH]1)CCCC2`, the residual activity in assay [1] came to 104%; in [2], 105%; in [7] it was 109%; in assay [8], 111%; in assay [9], 100%; in [10], 107%.

With `O=[N+]([O-])c1ccc(-c2nc(-c3ccc(F)cc3)c(-c3ccncc3)[nH]2)cc1`, the residual activity came to 110% in assay [1]; 99% in assay [2]; 107% in [3]; 97% in [4]; 107% in [5]; 96% in assay [6]. Also, the residual activity in [8] worked out at 114%; in assay [9], 104%; in [10], 103%; in [11], 106%; in assay [12], 99%.

For the compound `Oc1n[nH]c2nnc(-c3c(-c4ccccc4)nn4ccccc34)cc12`, the residual activity was found to be 102% in assay [1]; 92% in assay [2]; 94% in assay [3]; 98% in [4]; 103% in assay [5]; 97% in [6]. Also, the residual activity in [7] turned out to be 96%; in assay [8], 103%; in [9], 99%; in [10], 95%; in [11], 97%; in assay [12], 98%.

With `N#CC(C#N)=C(N)/C(C#N)=C/c1ccc(O)cc1`, the residual activity is 120% in assay [3]; 122% in assay [4]; 96% in assay [5]; 90% in assay [6]; 79% in [8]; 95% in [11]. Also, the residual activity in assay [12] came to 89%.

In the case of `Cc1cccc(-c2[nH]c(C(C)(C)C)nc2-c2ccc3c(c2)OCO3)n1`, the residual activity in assay [9] was 98%; in assay [10], 101%; in assay [11], 80%; in [12], 91%.

With `c1ccc(-c2n[nH]c3c2oc2ccccc23)cc1`, the residual activity in assay [5] came to 96%; in assay [6] it was 98%; in assay [11], 97%; in [12] it was 88%.

In the case of `Cc1nc(-c2ccccc2)c(-c2ccncc2)o1`, the residual activity in [1] is 113%; in assay [2] it was 101%; in assay [3], 109%; in assay [4] it was 95%; in [5], 106%; in assay [6] it was 101%. The residual activity was determined as 108% in [7]; 101% in assay [9]; 90% in assay [10]; 108% in assay [11]; 108% in [12].

`Cc1cc2ncc(-c3ccccc3)nc2cc1C`: the residual activity worked out at 106% in [1]; 109% in assay [2]; 125% in assay [3]; 131% in assay [4]; 100% in [5]; 107% in [6]. The residual activity in [7] came to 106%; in [8], 105%; in assay [9], 103%; in [10], 85%; in assay [12], 100%.

Regarding `Oc1ccc(Nc2nc(-c3ccc(Cl)cc3)cs2)cc1`, the residual activity stood at 110% in assay [1]; 101% in assay [2]; 112% in assay [4]; 121% in [5]; 101% in [6]; 102% in [7]. Also, the residual activity in assay [8] was 105%; in [9], 105%; in assay [10], 110%; in [11], 115%; in assay [12], 112%.

For the compound `Nc1cccc(-c2cc3c(Oc4cccc(O)c4)ncnc3[nH]2)c1`, the residual activity in [2] came to 97%; in [5] it was 104%; in assay [6], 95%; in assay [7] it was 98%; in assay [8], 101%; in assay [9] it was 100%. In addition, the residual activity was 95% in assay [10], 120% in [11] and 98% in [12].

With `CCC(=O)Nc1ccc2ncnc(Nc3cccc(Br)c3)c2c1`, the residual activity in [1] amounted to 100%; in [2], 91%; in assay [3], 117%; in assay [4], 99%; in assay [5], 108%; in [6] it was 104%. Also, the residual activity was determined as 109% in assay [7]; 100% in [8]; 101% in assay [9]; 113% in assay [10]; 79% in assay [11]; 110% in assay [12].

`Cc1cc(Nc2nc(-c3ccccc3)nc3ccccc23)n[nH]1`: the residual activity in [2] amounted to 63%; in assay [3], 109%; in [5], 106%; in assay [8], 51%.

Consider `CN(C)CCCn1cc(C2=C(c3c[nH]c4ccccc34)C(=O)NC2=O)c2ccccc21`, for which the residual activity in assay [5] is 9%; in [6], 2%; in [9] it was 2%; in assay [10] it was -1%.

Turning to `O=C1Nc2ccccc2/C1=C1/Nc2ccccc2/C1=N\OCCC(O)CO` (configuration not stated), the residual activity in [1] was determined as 96%; in assay [2], 65%; in assay [3] it was 108%; in assay [5], 97%; in [6], 99%; in assay [7], 81%. Moreover, the residual activity turned out to be 74% in [8], 95% in [11] and 82% in assay [12].
